According to PubChem BioAssay (NCI):
Compounds without any hit were thinned out: in the full panel of roughly 83,000, 20% have a hit.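 Single-dose data. Exposure time 48 hours. Values below 10 considered active.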 Values without a mark were called inactive. The source made the active and inactive calls.

Tests used:
Experiment in all cases: NCI-60 one-dose screen, 48 h (100 = growth as untreated, 0 = no growth, -100 = all killed)
Settings in all cases: 10 µM unless noted
NCI-H23 lung = test system: NCI-H23 lung
NCI-H226 lung = test system: NCI-H226 lung
NCI-H322M lung = test system: NCI-H322M lung
HOP-62 NSCLC = test system: HOP-62 NSCLC
NCI-H460 lung = test system: NCI-H460 lung
HOP-92 NSCLC = test system: HOP-92 NSCLC
NCI-H522 lung = test system: NCI-H522 lung
A549/ATCC NSCLC = test system: A549/ATCC NSCLC
786-0 renal = test system: 786-0 renal
COLO 205 colon = test system: COLO 205 colon
DU-145 prostate = test system: DU-145 prostate
K-562 leukemia = test system: K-562 leukemia
MALME-3M melanoma = test system: MALME-3M melanoma
MDA-MB-231 breast = test system: MDA-MB-231 breast
RXF 393 renal = test system: RXF 393 renal
SF-268 CNS = test system: SF-268 CNS
SF-295 CNS = test system: SF-295 CNS
SF-539 CNS = test system: SF-539 CNS
UACC-257 melanoma = test system: UACC-257 melanoma
M14 melanoma = test system: M14 melanoma

Structure (SMILES)	growth (NCI-H23 lung) [%]	growth (NCI-H226 lung) [%]	growth (NCI-H322M lung) [%]	growth (HOP-62 NSCLC) [%]	growth (NCI-H460 lung)	growth (HOP-92 NSCLC)	growth (NCI-H522 lung) [%]	growth (A549/ATCC NSCLC) [%]	growth (786-0 renal)	growth (COLO 205 colon)	growth (DU-145 prostate) [%]	growth (K-562 leukemia)	growth (MALME-3M melanoma)	growth (MDA-MB-231 breast) [%]	growth (RXF 393 renal)	growth (SF-268 CNS)	growth (SF-295 CNS) [%]	growth (SF-539 CNS)	growth (UACC-257 melanoma)	growth (M14 melanoma)
COc1cc2c(c(OC)c1OC)C(=O)CC(c1cccc(C(=O)Nc3ccc(C#N)cc3)c1)O2 (stereo not given)	78.7	46.9	90.8	91.5	89.3%	64.6%	46.8	87.4	90.4%	85.8%	88	42.2%	96.9%	73.5	99.7%	88.9%	77	93%	82.4%	72.1%
Cc1cc(O)cc(-c2nn(C)cc2-c2cc(N3CCOCC3)nc(-c3cccnc3)n2)c1	56.1	36.7	59.7	49.3	12.4%	6.01% (active)	13.1	39.3	18.2%	16.3%	53.7	21.6%	55.7%	53.2	9.64% (active)	44.8%	14.9	-12.8% (active)	61.3%	28.4%
O=c1ccc2ccc(OCCN3CCCCC3)cc2o1	98.4	103	97	84.5	108%	-17.3% (active)	86.6	98	99.5%	98.5%	118	-17.2% (active)	107%	95.7	114%	110%	98.8	106%	89.3%	96.1%
COc1ccc(-c2nc3c(c(-c4ccc(Cl)cc4)nn3-c3ccccc3)c(-c3ccccc3)c2C#N)cc1	103	97.4	102	111	104%	120%	96.3	95.9	108%	118%	104	100%	103%	111	134%	106%	102	103%	95.9%	92.3%
O=C(N/N=C/c1ccc(Cl)cc1)c1ccc(NC(=O)c2ccccn2)cc1	54.5	42.8	66.4	59.4	4.21% (active)	51.6%	73.3	26.1	4.44% (active)	59.1%	60.7	61%	44.9%	41.4	64.7%	70.5%	56.4	46%	63.3%	55.4%
N#Cc1c(-c2ccccc2)nc2c(c(-c3ccc(Cl)cc3)nn2-c2ccccc2)c1-c1ccc([N+](=O)[O-])cc1	96	94.7	97	94.7	103%	103%	91.7	100	110%	110%	101	101%	101%	102	109%	98.6%	98.7	95.9%	96.2%	97.9%
CCCCNC(=O)c1ccc2c(c1)nc(-c1ccccc1)n2C1CCCCC1	92.3	109	90.5	77.3	109%	105%	80.9	95.9	92.7%	88.9%	103	75.8%	100%	96.1	120%	104%	95.4	105%	109%	89.8%
CC(C)=CC(=O)N[C@H]1CC[C@]2(C)C3CC[C@]4(C)C(C(C)N(C)C)=CCC4C3CCC2[C@H]1O (stereo not given in full)	65	99.6	57.5	66.6	18.6%	41%	89.4	75.5	48.2%	-14.9% (active)	71.9	19.5%	-27.3% (active)	44.2	26.8%	9.05% (active)	59.2	-32.2% (active)	-26.8% (active)	-56.3% (active)
